PubChem BioAssay
Activity calls are given as the source filed them.

How the values were obtained:
[1] = tested on: PRMT1 (protein arginine N-methyltransferase 1); test: PRMT1 binders on small-molecule microarrays, primary screen, biochemical, small-molecule microarray, 635 nm fluorescence (AID 1088); details: small-molecule microarray binding, higher = more signal;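 note: binding of Prmt1 protein to compounds spotted on small-molecule microarray slides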
[2] = yeast growth modulation, basal conditions, primary screen, YJM789 clinical isolate, OD600, 24 h (AID 1089);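 note: growth of clinical yeast isolate S. cerevisiae YJM 789 seeded 1000 cells per well; test concentration not given here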; details: S. cerevisiae YJM789 growth, higher = more signal, called active from +8 up or from −8 down
[3] = fission yeast growth modulation, primary screen, strain 972, OD600, 24 h, no modulator (AID 1090);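 note: basal condition with compound alone and no growth modifier present; test concentration not given here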; details: S. pombe 972 growth, higher = more signal, called active from +8 up or from −8 down
[4] = S. cerevisiae growth modulation with rapamycin, primary screen, strain BY4716, OD600, 96 h (AID 1091); details: higher = more signal, called active from +8 up or from −8 down; note: test concentration not given here
[5] = target: Torsin-1A-interacting protein 2 (Homo sapiens) (UniProt Q8NFQ8); test: LULL1 binders on small-molecule microarray, primary screen, cell lysate, human LULL1 lysate, 635/667 nm fluorescence (AID 1092); details: hLULL1 lysate binding, 635 nm fluorescence, higher = more signal;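 note: probe is lysate of COS7 cells overexpressing human LULL1; score merges per-feature 667 nm fluorescence with signal-to-noise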
[6] = E. coli growth modulation, two-sided OD650, primary screen, E. coli filamentation project, strain DRC41, 24 h (AID 1093); details: OD650, 24 h, higher = more signal, called active from +8 up or from −8 down;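 note: MC1000 strain lacking acrAB efflux and sulA so SOS filamentation is blocked; test concentration not given here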
[7] = small-molecule microarray binders of probe aLefty2, primary screen, biochemical, biotinylated probe, 635/667 nm fluorescence (AID 1094); details: higher = more signal;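 note: score merges spot fluorescence near 667 nm with spot signal-to-noise ratio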
[8] = tested on: Noggin (protein binding on small-molecule microarray); test: Noggin binders on small-molecule microarray, primary screen, biochemical, 635/667 nm fluorescence (AID 1095); details: 635 nm fluorescence, higher = more signal;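 note: score merges 667 nm feature fluorescence with signal to noise over triplicate slides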
[9] = target: Neurogenic locus notch homolog protein 3 (Homo sapiens) (UniProt Q9UM47); test: NOTCH3 binders on small-molecule microarray, primary screen, biochemical, 635/667 nm fluorescence (AID 1096); details: NOTCH3 binding, 635 nm fluorescence, higher = more signal
[10] = small-molecule microarray binders of probe aEGFR, primary screen, biochemical, biotinylated probe, 635/667 nm fluorescence (AID 1097); details: higher = more signal;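 note: probe is a biotinylated anti-EGFR antibody binding compounds printed on slides; score combines fluorescence near 667 nm and signal to noise of each spot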
[11] = tested on: Plasmodium falciparum Sir2 (PF13_0152, Sir2A); test: pfSir2 binders on small-molecule microarrays, primary screen, biochemical, small-molecule microarray, 635 nm fluorescence (AID 1098); details: small-molecule microarray binding, fluorescence 635 nm; higher = more signal;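 note: score merges spot fluorescence intensity with its signal-to-noise ratio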
[12] = small-molecule microarray binders of probe aDKK1, primary screen, biochemical, biotinylated probe, 635/667 nm fluorescence (AID 1099); details: higher = more signal;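 note: score merges 667nm spot fluorescence with signal to noise across triplicate slides; reference of the scale not given here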
[13] = small-molecule microarray binders of probe aCHRDL2, primary screen, biochemical, biotinylated probe, 635/667 nm fluorescence (AID 1100); details: higher = more signal
[14] = splicing luciferase reporter signal modulators, primary screen, spliceosome inhibition project, cell-based, HEK293, splice +/- reporter (AID 1101); details: luminescence, 24 h, higher = more signal, called active from +8 up or from −8 down;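 note: HEK293 cells carrying a splicing-competent luciferase reporter gene; test concentration not given here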
[15] = target: Fibroblast growth factor 10 (Homo sapiens) (UniProt O15520); test: FGF10 binders on small-molecule microarrays, primary screen, biochemical, small-molecule microarray, 635 nm fluorescence (AID 1102); details: FGF10 binding, fluorescence 635 nm, higher = more signal
[16] = tested on: glycogen synthase kinase-3 (GSK3A per assay name; protocol says GSK3B); test: GSK3 binders on small-molecule microarrays, primary screen, biochemical, small-molecule microarray, 635 nm fluorescence, GSK3A (AID 1103); details: small-molecule microarray binding, fluorescence 635 nm; higher = more signal; note: the record names both GSK3A and GSK3B
[17] = target: Epidermal growth factor receptor (Homo sapiens) (UniProt P00533); test: EGFR binders on small-molecule microarrays, primary screen, biochemical, small-molecule microarray, 635 nm fluorescence (AID 1104); details: EGFR binding, higher = more signal;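 note: score merges 667 nm emission intensity with spot signal to noise over triplicate slides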
[18] = target: Follistatin-related protein 3 (Homo sapiens) (UniProt O95633); test: FSTL3 binders on small-molecule microarrays, primary screen, biochemical, small-molecule microarray, 635 nm fluorescence (AID 1105); details: FSTL3 binding, higher = more signal;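 note: score merges emission near 667 nm and signal to noise per printed spot across three slides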
[19] = target: Dickkopf-related protein 1 (Homo sapiens) (UniProt O94907); test: DKK1 binders on small-molecule microarrays, primary screen, biochemical, small-molecule microarray, 635 nm fluorescence scan (AID 1106); details: DKK1 binding, higher = more signal;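 note: score merges emission near 667 nm with signal to noise over three replicate slides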
[20] = tested on: Inhibin beta A chain (activin A); test: INHBA (activin A) binders on microarrays, primary screen, biochemical, small-molecule microarray, 635 nm fluorescence scan (AID 1107); details: small-molecule microarray binding, higher = more signal;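 note: mouse activin A protein probed at 4.33 µg/mL on printed slides; score merges bound-protein fluorescence near 667 nm with spot signal-to-noise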

Chain of Epidermal growth factor receptor (Homo sapiens) (P00533 whole entry, looked up): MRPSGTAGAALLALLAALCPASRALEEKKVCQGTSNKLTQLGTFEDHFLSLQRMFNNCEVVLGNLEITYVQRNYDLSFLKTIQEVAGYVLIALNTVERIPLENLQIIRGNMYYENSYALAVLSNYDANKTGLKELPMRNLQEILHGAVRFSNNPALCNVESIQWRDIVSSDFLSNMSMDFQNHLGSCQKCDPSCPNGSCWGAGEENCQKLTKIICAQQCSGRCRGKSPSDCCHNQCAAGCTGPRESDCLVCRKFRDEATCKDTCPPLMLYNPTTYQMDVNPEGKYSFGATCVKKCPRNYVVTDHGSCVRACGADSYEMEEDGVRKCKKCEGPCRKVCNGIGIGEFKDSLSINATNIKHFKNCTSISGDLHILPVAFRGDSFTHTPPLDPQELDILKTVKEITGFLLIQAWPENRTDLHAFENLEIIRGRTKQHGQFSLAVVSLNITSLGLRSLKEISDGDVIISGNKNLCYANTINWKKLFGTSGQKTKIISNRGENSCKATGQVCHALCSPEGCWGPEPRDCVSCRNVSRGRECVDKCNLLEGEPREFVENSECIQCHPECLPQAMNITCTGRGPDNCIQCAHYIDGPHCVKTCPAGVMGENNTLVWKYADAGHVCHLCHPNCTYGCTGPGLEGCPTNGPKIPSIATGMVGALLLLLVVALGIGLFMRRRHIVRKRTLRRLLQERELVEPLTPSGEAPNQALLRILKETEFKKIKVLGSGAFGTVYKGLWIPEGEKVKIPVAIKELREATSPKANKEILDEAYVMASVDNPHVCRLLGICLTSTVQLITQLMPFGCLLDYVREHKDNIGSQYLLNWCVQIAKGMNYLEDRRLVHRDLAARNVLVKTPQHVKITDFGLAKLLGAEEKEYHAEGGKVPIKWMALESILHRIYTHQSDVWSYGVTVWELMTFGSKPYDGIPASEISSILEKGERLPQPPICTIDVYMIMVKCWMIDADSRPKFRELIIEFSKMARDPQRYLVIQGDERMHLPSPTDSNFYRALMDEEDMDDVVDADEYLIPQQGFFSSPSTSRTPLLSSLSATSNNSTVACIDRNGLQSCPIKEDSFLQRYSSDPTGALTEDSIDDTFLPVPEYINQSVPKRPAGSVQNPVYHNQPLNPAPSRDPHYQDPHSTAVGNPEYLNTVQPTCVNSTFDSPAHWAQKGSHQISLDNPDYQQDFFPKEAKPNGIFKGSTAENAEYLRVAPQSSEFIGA
Chain of Neurogenic locus notch homolog protein 3 (Homo sapiens) (Q9UM47 whole entry, looked up): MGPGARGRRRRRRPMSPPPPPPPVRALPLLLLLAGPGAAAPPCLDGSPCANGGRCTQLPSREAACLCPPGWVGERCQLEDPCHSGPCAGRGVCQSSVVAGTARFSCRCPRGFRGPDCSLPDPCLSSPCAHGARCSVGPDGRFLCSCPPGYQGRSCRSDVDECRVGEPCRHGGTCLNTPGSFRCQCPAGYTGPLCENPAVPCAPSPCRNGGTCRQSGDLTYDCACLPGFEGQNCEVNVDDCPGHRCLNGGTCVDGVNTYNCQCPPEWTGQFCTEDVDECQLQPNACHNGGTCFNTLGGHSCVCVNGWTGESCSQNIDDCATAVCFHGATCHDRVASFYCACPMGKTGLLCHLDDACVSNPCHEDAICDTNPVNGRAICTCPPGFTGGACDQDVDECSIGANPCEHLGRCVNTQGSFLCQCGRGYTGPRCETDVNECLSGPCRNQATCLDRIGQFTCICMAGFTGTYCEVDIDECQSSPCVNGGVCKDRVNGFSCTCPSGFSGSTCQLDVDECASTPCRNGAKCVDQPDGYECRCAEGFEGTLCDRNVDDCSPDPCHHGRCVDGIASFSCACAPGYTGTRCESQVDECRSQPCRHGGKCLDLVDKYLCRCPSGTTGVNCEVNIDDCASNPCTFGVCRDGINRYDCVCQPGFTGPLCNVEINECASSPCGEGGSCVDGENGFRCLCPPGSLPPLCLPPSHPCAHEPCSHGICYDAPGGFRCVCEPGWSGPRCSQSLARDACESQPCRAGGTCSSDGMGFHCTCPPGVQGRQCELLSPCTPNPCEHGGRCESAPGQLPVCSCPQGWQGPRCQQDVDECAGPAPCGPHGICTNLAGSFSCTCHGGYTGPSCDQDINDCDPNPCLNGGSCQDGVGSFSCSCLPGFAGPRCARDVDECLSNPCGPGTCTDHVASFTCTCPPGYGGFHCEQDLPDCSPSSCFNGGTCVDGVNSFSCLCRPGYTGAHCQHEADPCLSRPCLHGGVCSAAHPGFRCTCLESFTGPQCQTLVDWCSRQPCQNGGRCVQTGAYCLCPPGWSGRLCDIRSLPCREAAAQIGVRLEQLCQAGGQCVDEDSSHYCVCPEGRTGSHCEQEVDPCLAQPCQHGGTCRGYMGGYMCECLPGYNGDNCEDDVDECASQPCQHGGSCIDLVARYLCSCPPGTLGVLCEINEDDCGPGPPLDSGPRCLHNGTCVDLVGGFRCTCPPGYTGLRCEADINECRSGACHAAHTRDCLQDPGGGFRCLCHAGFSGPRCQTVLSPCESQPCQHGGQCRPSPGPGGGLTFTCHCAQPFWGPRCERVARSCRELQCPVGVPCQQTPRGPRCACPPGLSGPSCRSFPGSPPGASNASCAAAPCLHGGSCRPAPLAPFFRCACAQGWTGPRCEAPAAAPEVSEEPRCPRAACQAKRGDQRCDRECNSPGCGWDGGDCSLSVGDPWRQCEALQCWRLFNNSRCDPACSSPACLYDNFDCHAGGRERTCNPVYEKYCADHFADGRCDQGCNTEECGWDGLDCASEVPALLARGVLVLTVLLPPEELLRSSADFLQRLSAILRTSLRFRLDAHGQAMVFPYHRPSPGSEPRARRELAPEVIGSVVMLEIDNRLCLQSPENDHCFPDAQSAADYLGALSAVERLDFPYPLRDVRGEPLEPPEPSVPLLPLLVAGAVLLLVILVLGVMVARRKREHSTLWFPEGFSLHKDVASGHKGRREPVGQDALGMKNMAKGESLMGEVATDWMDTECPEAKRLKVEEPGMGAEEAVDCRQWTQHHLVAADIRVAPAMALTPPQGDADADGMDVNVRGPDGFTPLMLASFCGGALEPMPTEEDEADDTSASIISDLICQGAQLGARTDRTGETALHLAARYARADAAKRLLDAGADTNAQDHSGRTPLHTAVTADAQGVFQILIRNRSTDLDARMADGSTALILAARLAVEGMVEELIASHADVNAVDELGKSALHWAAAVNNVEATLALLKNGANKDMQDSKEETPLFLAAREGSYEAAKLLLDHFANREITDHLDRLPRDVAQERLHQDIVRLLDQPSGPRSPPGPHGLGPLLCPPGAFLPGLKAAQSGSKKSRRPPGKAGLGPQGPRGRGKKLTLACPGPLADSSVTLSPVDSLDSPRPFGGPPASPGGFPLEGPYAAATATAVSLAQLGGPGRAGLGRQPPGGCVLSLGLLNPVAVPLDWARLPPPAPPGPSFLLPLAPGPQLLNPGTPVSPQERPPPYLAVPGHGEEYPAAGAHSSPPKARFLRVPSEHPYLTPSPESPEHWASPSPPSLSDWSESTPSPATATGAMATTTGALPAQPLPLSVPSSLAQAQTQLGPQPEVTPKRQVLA
Chain of Dickkopf-related protein 1 (Homo sapiens) (O94907 whole entry, looked up): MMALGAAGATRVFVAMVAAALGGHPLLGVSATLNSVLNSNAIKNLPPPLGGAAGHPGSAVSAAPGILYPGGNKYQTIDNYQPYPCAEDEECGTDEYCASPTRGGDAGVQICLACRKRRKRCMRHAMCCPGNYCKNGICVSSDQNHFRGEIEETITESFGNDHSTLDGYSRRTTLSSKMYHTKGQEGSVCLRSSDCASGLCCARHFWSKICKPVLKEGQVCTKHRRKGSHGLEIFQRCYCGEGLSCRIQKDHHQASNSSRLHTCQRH
Chain of Follistatin-related protein 3 (Homo sapiens) (O95633 whole entry, looked up): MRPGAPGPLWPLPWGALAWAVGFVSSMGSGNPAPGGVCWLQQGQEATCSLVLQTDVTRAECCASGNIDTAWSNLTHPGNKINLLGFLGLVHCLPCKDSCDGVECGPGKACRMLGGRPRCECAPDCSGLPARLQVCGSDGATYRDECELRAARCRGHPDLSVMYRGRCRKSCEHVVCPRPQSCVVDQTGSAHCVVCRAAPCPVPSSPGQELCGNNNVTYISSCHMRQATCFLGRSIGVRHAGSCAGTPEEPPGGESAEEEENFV
Chain of Torsin-1A-interacting protein 2 (Homo sapiens) (Q8NFQ8 whole entry, looked up): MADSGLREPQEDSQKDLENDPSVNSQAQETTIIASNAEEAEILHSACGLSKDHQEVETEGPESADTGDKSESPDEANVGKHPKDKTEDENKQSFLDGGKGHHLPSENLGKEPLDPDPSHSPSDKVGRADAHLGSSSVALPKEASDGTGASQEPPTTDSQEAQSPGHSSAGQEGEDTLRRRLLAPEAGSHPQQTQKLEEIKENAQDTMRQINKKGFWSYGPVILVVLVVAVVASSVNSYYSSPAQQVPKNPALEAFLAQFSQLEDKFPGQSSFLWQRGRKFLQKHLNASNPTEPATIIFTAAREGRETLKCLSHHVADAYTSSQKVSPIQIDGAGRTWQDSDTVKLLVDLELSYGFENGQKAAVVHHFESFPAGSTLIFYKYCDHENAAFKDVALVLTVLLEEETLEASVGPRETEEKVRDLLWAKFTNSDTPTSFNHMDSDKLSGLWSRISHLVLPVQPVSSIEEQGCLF
Chain of Fibroblast growth factor 10 (Homo sapiens) (O15520 whole entry, looked up): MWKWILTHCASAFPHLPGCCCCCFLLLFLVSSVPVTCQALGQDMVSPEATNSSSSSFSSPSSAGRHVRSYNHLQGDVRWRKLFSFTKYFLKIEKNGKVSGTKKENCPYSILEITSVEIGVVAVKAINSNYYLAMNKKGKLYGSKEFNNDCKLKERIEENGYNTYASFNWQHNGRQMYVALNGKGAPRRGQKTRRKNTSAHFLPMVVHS

Compound	composite z-score [1]	z-score [2]	z-score [3]	z-score [4]	composite z-score [5]	z-score [6]	composite z-score [7]	composite z-score [8]	composite z-score [9]	composite z-score [10]	composite z-score [11]	composite z-score [12]	composite z-score [13]	z-score [14]	composite z-score [15]	composite z-score [16]	composite z-score [17]	composite z-score [18]	composite z-score [19]	composite z-score [20]
CN(C)C(=O)C1N=C(c2ccc(OCCCO)cc2)N(c2ccccc2)O1 (stereo not given)	1.56	-0.0944 (inactive)	-1.17 (inactive)	-0.582 (inactive)	1.72	1.15 (inactive)	-0.244	1.41	1.05	0.123	1.22	0.0309	-0.0552	-1.06 (inactive)	1.5	1.13	0.662	0.739	0.726	-0.319
COC(=O)c1c(CC[C@@H](CO)NC(=O)N2CCC[C@H]2Cn2cc(Cc3ccccc3)nn2)oc(C(C)=O)c1C(=O)OC	1.28	0.102 (inactive)	-0.279 (inactive)	-1.45 (inactive)	3.14	-0.0178 (inactive)	-0.147	0.387	0.524	-0.111	0.787	-0.0956	-0.553	-0.311 (inactive)	0.572	0.0908	-0.0867	0.92	0.135	0.268
CO[C@H]1O[C@H](CO)[C@@H](OC(=O)Nc2ccccc2-c2ccccc2)[C@H](OC(=O)Nc2ccc3c(c2)OCO3)[C@H]1OC(=O)Nc1ccc2c(c1)OCO2	1.53	1.86 (inactive)	1.35 (inactive)	7.32 (inactive)	3.25	2 (inactive)	0.132	0.852	1.12	0.0115	1.38	0.244	0.485	-1.2 (inactive)	1.24	1.32	0.17	1.43	0.298	0.752
C#CCN([C@@H](Cc1ccc(O)cc1)C(=O)OC)[C@@H](/C=C/C1CC1)[C@H](O)Cc1ccccc1	0.0371	-0.686 (inactive)	-4.05 (inactive)	0.417 (inactive)	-0.0965	-1.17 (inactive)	-0.241	0.0698	0.337	-0.13	-0.189	-0.236	-0.26	0.25 (inactive)	-0.251	-0.689	-0.0832	0.122	0.103	0.644
OCCCC1=CC(c2ccc(CN3CCCC3)cc2)N(Cc2sc3ccccc3c2Cl)CC1 (stereo not given)	1.2	-0.72 (inactive)	-14.3 (active)	-0.628 (inactive)	1.22	-0.271 (inactive)	0.0998	0.895	0.686	0.148	1.39	0.14	0.504	-1.07 (inactive)	1.03	1.3	0.62	0.854	0.771	1.41
O=C1O[C@@H](c2ccccc2)[C@@H](c2ccccc2)N2[C@@H](c3ccc(O)cc3)[C@]3(C(=O)Nc4ccc(C#CC5(O)CCCCCC5)cc43)[C@@H](C(=O)NC[C@H](O)c3ccccc3)[C@H]12	1.26	0.21 (inactive)	-0.0625 (inactive)	1.24 (inactive)	2.05	-0.255 (inactive)	-0.242	-0.0578	-0.0872	-0.162	1.29	-0.171	0.467	-0.55 (inactive)	-0.174	0.791	-0.568	-0.442	-0.505	-0.357
CCOC(=O)C[C@H]1[C@H](OC(=O)c2ccccc2-c2ccccc2)[C@@H](NC(=O)c2ccc(-c3ccccc3)cc2)c2cc(OCCCO)ccc2N1C(=O)c1ccc2ccccc2n1	1.02	0.214 (inactive)	0.632 (inactive)	0.723 (inactive)	1.11	-0.75 (inactive)	0.0332	0.427	0.592	0.2	0.533	-0.293	-0.0904	0.224 (inactive)	0.948	0.749	0.247	0.749	0.204	0.392
CC(CO)N1C(=O)[C@@H]2[C@H]3C(=O)OCC=C[C@H]3OC23C=CCN(Cc2ccccc2)C(=O)[C@@H]13 (stereo not given in full)	-1.28	-0.163 (inactive)	-0.528 (inactive)	-1.45 (inactive)	1.41	2.31 (inactive)	-0.219	-0.662	0.0095	-0.206	0.978	-0.321	0.247	-1.11 (inactive)	-0.49	-1.23	-1.18	-0.578	-0.567	0.056
OCC1CC(c2ccccc2)=NO1 (stereo not given)	-1.11	-0.248 (inactive)	-0.0256 (inactive)	0.368 (inactive)	-1.3	0.677 (inactive)	-0.119	0.397	-0.473	-0.068	0.0686	-0.217	-0.354	-0.0813 (inactive)	0.0912	0.0016	0.37	-0.0588	0.473	0.685
CCOC(=O)C[C@H]1[C@H](OC(=O)c2cc3ccccc3oc2=O)[C@@H](NC(=O)Cc2ccc(OC)cc2)c2cc(OCCCO)ccc2N1C(=O)c1ccc2ccccc2n1	0.268	-0.724 (inactive)	-0.138 (inactive)	-0.0607 (inactive)	0.773	1.31 (inactive)	-0.11	0.68	1.15	-0.0241	0.195	0.0588	-0.335	0.126 (inactive)	1.28	0.372	0.409	0.889	0.578	0.155
